IL1B secr inh: inflammasome signaling inhibition, IL-1 beta readout | 360,000 compounds, 4.7% hits | activity change, % at 57.5 µM | THP-1 LPS/ATP IL-1B secretion, AlphaLISA, 16 h; active compounds read low; in the data active = activity change below about -50%; inconclusive = mostly about -30% to -49%; note: % is set by controls: 0 for no effect and ±100 for the full control effect
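THP-1 cells pretreated 1 hr with compounds (up to 57.5 uM final), then stimulated with LPS (250 ng/mL final) plus ATP (1.25 mM final); secreted IL-1B measured by AlphaLISA after 16 hr, decreased signal indicating inhibition.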
HepG2 viability: kills HepG2 cells in TGF-b inhibitor counter-screen; HepG2 CAGA-GFP viability, ATP luminescence, 18 h; Potency, µM (series often up to 46.1 µM), for inactives: at the highest dose activity change, negative = cytotoxicity, most hits filed as cytotoxic; 410,000 compounds, 0.76% hits; note: potency is the fitted concentration of half-maximal effect
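CellTiter-Glo luminescence gave cytotoxicity after 18 hours at 37 degrees C. The cells were HepG2 CAGA-GFP in 1% FBS DMEM, stimulated with 500 pg/mL TGF-beta after compound addition. %Activity was normalised to no-cell wells (complete cell-killing) and DMSO (no toxicity), and curves were fitted and classified.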
TDP1 block: blocks human tyrosyl-DNA phosphodiesterase 1; Q9NUW8; recombinant TDP1, AlphaScreen DNA substrate cleavage; Potency, µM (doses to about 130 µM), without a hit: at the top dose activity change, negative = inhibition, usual class: inhibitors; 350,000 compounds, 0.28% hits; AID 485290; note: potency is the fitted concentration of half-maximal effect; % is set by controls: 0 for no effect and ±100 for the full control effect; nearly all actives have a fitted effect of over 40% in size
Target sequence (Q9NUW8 whole entry, looked up): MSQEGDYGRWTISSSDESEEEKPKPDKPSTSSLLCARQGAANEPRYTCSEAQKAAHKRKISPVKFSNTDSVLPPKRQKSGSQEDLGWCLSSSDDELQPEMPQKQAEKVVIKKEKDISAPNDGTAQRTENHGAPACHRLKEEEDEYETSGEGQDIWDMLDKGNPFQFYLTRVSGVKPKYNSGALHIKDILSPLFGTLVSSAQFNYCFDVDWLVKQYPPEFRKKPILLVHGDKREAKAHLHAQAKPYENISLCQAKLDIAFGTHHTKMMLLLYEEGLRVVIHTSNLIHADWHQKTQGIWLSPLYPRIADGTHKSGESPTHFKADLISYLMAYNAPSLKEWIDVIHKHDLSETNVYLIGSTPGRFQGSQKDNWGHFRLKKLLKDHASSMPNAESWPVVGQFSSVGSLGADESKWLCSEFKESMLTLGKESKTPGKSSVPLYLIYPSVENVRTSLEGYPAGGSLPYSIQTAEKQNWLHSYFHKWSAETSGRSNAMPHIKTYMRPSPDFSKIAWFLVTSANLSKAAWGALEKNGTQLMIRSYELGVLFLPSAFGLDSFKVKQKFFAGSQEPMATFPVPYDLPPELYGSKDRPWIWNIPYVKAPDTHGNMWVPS
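Tdp1 1 nM final; 15 min RT w/ cpd; substrate 15 nM, 5 min; beads 10 ug/ml, 10 min; AlphaScreen read. Neg ctrl: no enzyme.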
TDP1 cell CPT: growth inhibition of DT40 Tdp1-/-;hTDP1 cells with camptothecin (screen for TDP1 inhibitors); chicken DT40 Tdp1-/-;hTDP1 cells + 20 nM CPT, ATP luminescence, 48 h; Potency, µM (top dose mostly 46.2 µM), for the others: top-dose activity change, negative = growth inhibition, hits mostly inhibitors; 420,000 compounds, 12% hits; note: potency is the fitted concentration of half-maximal effect; % is set by controls: 0 for no effect and ±100 for the full control effect; nearly all actives have a fitted effect of over 55% in size
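Cell growth measured by CellTiter-Glo luminescence after a minimum 48 h, 37 C compound exposure with 20 nM CPT in Tdp1-knockout DT40 cells stably expressing hTDP1, seeded 400/well; qHTS titration format.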
TDP1 cell noCPT: qHTS for Inhibitors of human tyrosyl-DNA phosphodiesterase 1 (TDP1): qHTS in cells in absence of CPT; DT40 Tdp1-/- hTDP1 cells, no CPT, ATP luminescence, 48 h; Potency, µM (doses to about 46.2 µM), without a hit: at the top dose activity change, negative = growth inhibition, most hits filed as inhibitors; 420,000 compounds, 15% hits; AID 686978, 2013; note: potency is the fitted concentration of half-maximal effect; % is set by controls: 0 for no effect and ±100 for the full control effect; nearly all actives have a fitted effect of over 55% in size
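Readout: luminescence from CellTiter-Glo after 30 min in the dark at RT. Cells: DT40 Tdp1-/- with stable hTDP1, 400/well. Exposure: compounds alone, ≥48 hr, 37 °C.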
TGFb SMAD3 inh: blocks TGF-b signaling; 410,000 compounds, 1.2% hits; Potency, µM (titrated, usually from 46.1 µM), without a hit: at the highest dose activity, negative = inhibition, usual class: inhibitors; HepG2 CAGA-GFP TGF-b/SMAD3 reporter, GFP fluorescence, 18 h; TGF-beta stimulated, 500 pg/mL final; note: potency is the fitted concentration of half-maximal effect; % is set by controls: 0 for no effect and ±100 for the full control effect; nearly all actives have a fitted effect of over 65% in size
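Using HEPG2 CAGA-GFP reporter cells at 1000 cells/well, we pinned test compounds, stimulated with recombinant TGF-beta (500 pg/mL final) and measured total well GFP after 18 h.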
Active calls of the source: *; ? = inconclusive; / = not tested or not shown; [ ] = remark or other dose. Only some compounds are listed: those with a hit (about 19% of all), similar ones and a draw of the others. Unless noted, calls come from the whole dose curve; as a rule, active = well fitted curve in the direction sought with a large enough effect; inconclusive = small, poorly fitted or top-dose-only effect, or another doubt; inactive = no such curve, though single readings can be large; an effect the other way counts as inactive or inconclusive.

SMILES	IL1B secr inh	HepG2 viability	TDP1 block	TDP1 cell CPT	TDP1 cell noCPT	TGFb SMAD3 inh
CCOc1ccc(OCCC(=O)N2CCN(S(=O)(=O)c3ccc(OCC)cc3)CC2)cc1	0	-42%	-18%	-9%	-18%	-5%
CCOc1cc(CNc2ccc3c(c2)OCCO3)cc(Br)c1OCC	-11	-12%	11%	2.6µM*	0.82µM*	?
O=C(c1ccccn1)N1CCN(c2ccc(C(F)(F)F)cn2)CC1	-8	-30%	5%	-30%	?	-2%
O=S(=O)(c1cccc2cnccc12)N1CCCNCC1	-20	-24%	3%	?	?	8%
Cc1cc(=O)c2cc(C(=O)Nc3ccc(F)cc3)ccc2[nH]1	/	2%	3%	0%	-10%	19%
Cc1ccc(CNc2ncnc3[nH]ncc23)o1	/	6%	1%	-1%	-7%	4%
Cc1ccc(NC(=O)CSc2nncn2N)cc1C	13	0%	/	6%	15%	-8%
O=C(Nc1ccc2nccnc2c1)Nc1ccccc1Cl	?	3%	/	18µM*	15µM*	3%
CCOC(=O)Cc1csc(NC(=O)CN2CCN(c3ccccc3)CC2)n1	31	-6%	/	-8%	-3%	-29%
O=C(Nc1ccc(F)cc1)c1sc2cc(C(F)(F)F)cnc2c1-c1cccs1	-14	-23%	-1%	?	18µM*	-24%
O=C(Nc1ccc(C(=O)O)cc1)/C(=C\c1ccc([N+](=O)[O-])cc1)NC(=O)c1ccc(Br)cc1	-9	9%	0%	3%	-11%	-9%
CCc1ccccc1NC(=O)Cn1c(=O)n(Cc2ccc3c(c2)OCO3)c(=O)c2ccc(C(=O)NC3CCCCC3)cc21	/	-54%	5%	1.8µM*	?	26%
Cc1cc(C(=O)CCC(=O)N(C)CC(=O)Nc2c(Cl)cccc2Cl)c(C)s1	13	0%	6%	-24%	12µM*	-14%
Cc1ccccc1C(=O)NC1CC2CCCC(C1)N2C(=O)Nc1ccccc1 (centres undefined)	-4	1%	-16%	9%	5%	10%
Cc1ccc(C(NC(=O)c2ccccc2)C(Cl)(Cl)Cl)cc1 (centres undefined)	14	-24%	2%	15µM*	21µM*	-3%
O=C(NN1CCOCC1)c1cc(-c2ccncc2)nc2ccccc12	16	8%	0%	-7%	-29%	-5%
CCOC(=O)C(CC)(CC)C(=O)/C=C/c1ccc(Br)cc1	-103*	-17%	0%	?	16µM*	-1%
CCc1ccc(OCC(=O)N(Cc2ccc(Cl)cc2)C2CCS(=O)(=O)C2)cc1 (centres undefined)	/	-83%	2%	?	?	-8%
Clc1ccc(C2=Nn3c(nnc3-c3n[nH]c4c3CCC4)SC2)cc1	-5	-52%	6%	4.1µM*	2.9µM*	?
O=C(OCC(=O)N1CCC(Cc2ccccc2)CC1)c1ccccc1O	-8	1%	-4%	?	29µM*	0%
COc1ccc(N2C(=O)CSC23C(=O)N(Cc2ccccc2F)c2ccccc23)cc1Cl (centres undefined)	/	-21%	8%	/	/	-3%
COC(=O)c1ccc(N2C(=O)C3CC(C)=C(C)CC3C2=O)cc1 (centres undefined)	24	-13%	0%	0%	0%	-2%
O=C(/C=C/c1ccc2c(c1)OCCO2)c1ccccc1	?	-69%	/	?	16µM*	?
COc1ccccc1/C=N/NC(=O)CSc1cc(C)nc2ccccc12	-66*	-17%	8%	7.3µM*	8.2µM*	-13%
Cc1ccc(Cn2ccnc2SCC(=O)Nc2ccc3c(c2)OCO3)cc1	/	-42%	8%	12%	-26%	/
SMILES	IL1B secr inh	HepG2 viability	TDP1 block	TDP1 cell CPT	TDP1 cell noCPT	TGFb SMAD3 inh
O=C(c1cccc(N2CCCC2=O)c1)N1CCN(c2ccc(F)cc2)CC1	3	5%	3%	4%	17%	3%
CCOc1c2ccc(C(=O)NCC34CC5CC(CC(C5)C3)C4)cc2nn1CC	?	-12%	-2%	29µM*	16µM*	2%
CC(C)(C)OC(=O)CC12CCCCC1NC(=O)O2 (centres undefined)	10	-6%	/	4%	-5%	0%
O=C(CC(=O)Nc1cccc(Cl)c1)N/N=C\c1ccccc1	-28	-10%	-3%	?	0.29µM*	-6%
O=C(N1CCCC1)C12CC3CC(CC(Cl)(C3)C1)C2	25	0%	/	?	?	0%
O=C(Nc1cccc(Cl)c1)OCCN1CCN(Cc2ccccc2)CCC1=O	-2	-2%	7%	?	18µM*	-15%
CN1CCN(c2ccc(S(=O)(=O)N3CCCCC3)cc2NC(=O)Cc2c(F)cccc2Cl)CC1	-17	5%	/	?	?	1%
COc1ccc2nc(C)cc(SCC(=O)N/N=C/c3ccc(O)cc3O)c2c1	?	4%	1%	?	?	0%

Source: PubChem BioAssay (National Center for Advancing Translational Sciences (NCATS))
